Reference: PubChem BioAssay (Tox21)
Several values for one entry are separate records, joined by “and”; a condition that tells them apart may be missing. Equal entries are not always repeated. Records with an inconclusive call do not appear. Activity calls are given as the source filed them. Calls follow the shape of the dose curve; as a rule, active = well fitted curve in the direction sought with a large enough effect in the repeat runs; inconclusive = weak or mixed curves; inactive = no such curve, though single readings can be large; an effect the other way counts as inactive or inconclusive. Positions of bridges follow the written chain, without caps; N, C: chain ends. Non-standard residues stand in square brackets, D forms with d. Residues, ends and D or L forms follow the SMILES beside them. *: point of attachment. Dab(CH2SO3H) = N[C@@H](CCNCS(=O)(=O)O)C(=O)O; X3 = CC[C@@H](C)CCCCC(=O)*; Dab = NCC[C@H](N)C(=O)O

Assays:
[1] = target: Nuclear receptor subfamily 1 group I member 2 (Rattus norvegicus) (UniProt Q9R1A7); experiment: Rat pregnane X receptor (rPXR) activation by small molecules, qHTS assay (AID 1346983); conditions: rPXR luciferase reporter cells, One-Glo luminescence, 24 h; max activation: hits give high values; also: nearly all actives have a fitted effect of over 20% in size
Method in brief: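 Cell-based rPXR luciferase reporter assay, 2,000 cells per well, rested 5hr at 37 C before compound addition in DMSO, then 24 hr at 37 C. One-Glo reagent was added and luminescence read after 30 min at room temperature.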

[2] = target: Nuclear receptor subfamily 1 group I member 2 (Homo sapiens) (UniProt O75469); experiment: CYP3A4 induction through human pregnane X receptor (PXR) by small molecules, qHTS assay (AID 1346984); also: nearly all actives have a fitted effect of over 40% in size
Method in brief: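 Luminescence readout: luciferase signal after One-Glo (30 min, room temperature), following 3 h at 37C with 3uM final Luciferin-IPA P450 substrate. Cells were DPX-2 (HepG2, PXR/CYP3A4-luc co-transfected) dosed for 24 h.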

[3] = target: Nuclear receptor subfamily 1 group I member 2 (Homo sapiens) (UniProt O75469); experiment: Human pregnane X receptor (PXR) activation by small molecules, qHTS assay (AID 1346985); also: nearly all actives have a fitted effect of over 40% in size
Method in brief: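 DPX-2 cells (HepG2 co-transfected with a PXR response element and a CYP3A4-promoter luciferase construct) were seeded at 2,000 per well, rested 5 hr at 37C, then exposed to DMSO-dissolved compounds for 24 hr. Activation was read as luciferase luminescence.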
% is scaled to controls: 0 for no effect and ±100 for the full control effect.

Nuclear receptor subfamily 1 group I member 2 (Rattus norvegicus), sequence (Q9R1A7 whole entry, looked up): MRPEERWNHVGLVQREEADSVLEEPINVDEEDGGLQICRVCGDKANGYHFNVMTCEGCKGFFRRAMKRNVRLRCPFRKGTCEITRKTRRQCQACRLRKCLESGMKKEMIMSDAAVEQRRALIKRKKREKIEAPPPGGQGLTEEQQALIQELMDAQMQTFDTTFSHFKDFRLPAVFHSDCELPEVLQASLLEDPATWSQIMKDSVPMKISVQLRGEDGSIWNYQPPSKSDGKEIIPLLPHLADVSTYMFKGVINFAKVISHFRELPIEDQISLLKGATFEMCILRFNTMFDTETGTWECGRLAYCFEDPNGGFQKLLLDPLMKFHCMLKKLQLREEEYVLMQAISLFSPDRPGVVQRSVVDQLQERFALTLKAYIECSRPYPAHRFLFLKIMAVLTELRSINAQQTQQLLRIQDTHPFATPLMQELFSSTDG

C=CC1=C(C(=O)O)N2C(=O)[C@@H](NC(=O)/C(=N/OCC(=O)O)c3csc(N)n3)[C@H]2SC1 (stereo in doubt)
inactive: max activation [1] -1.86% | Potency [2] | Potency [3]

CC[C@H]1OC(=O)C[C@@H](O)[C@H](C)[C@@H](O[C@@H]2O[C@H](C)[C@@H](O[C@H]3C[C@@](C)(O)[C@@H](O)[C@H](C)O3)[C@H](N(C)C)[C@H]2O)[C@@H](CC=O)C[C@@H](C)C(=O)/C=C/C(C)=C/[C@@H]1CO[C@@H]1O[C@H](C)[C@@H](O)[C@@H](OC)[C@H]1OC
inactive: max activation [1] 0.133% | Potency [2] | Potency [3]

COC(=O)C[C@](O)(CCCC(C)(C)O)C(=O)O[C@@H]1C(OC)=CC23CCCN2CCc2cc4c(cc2[C@H]13)OCO4 (some centres undefined)
inactive: max activation [1] -15.5% | Potency [2] | Potency [3]

Cc1c(N)nc([C@H](CC(N)=O)NC[C@H](N)C(N)=O)nc1C(=O)N[C@H](C(=O)N[C@H](C)[C@@H](O)[C@H](C)C(=O)N[C@H](C(=O)NCCc1nc(-c2nc(C(=O)NCCCCN=C(N)N)cs2)cs1)[C@@H](C)O)[C@@H](O[C@@H]1O[C@@H](CO)[C@@H](O)[C@H](O)[C@@H]1O[C@H]1O[C@H](CO)[C@@H](O)[C@H](OC(N)=O)[C@@H]1O)c1cnc[nH]1
inactive: max activation [1] -0.9% | Potency [2] | Potency [3]

CC(=O)NC[C@H]1CN(c2ccc(N3CCOCC3)c(F)c2)C(=O)O1
inactive: max activation [1] -2.66% | Potency [2] | Potency [3]

CC[C@@H](C)[C@H](N)C(=O)O
inactive: max activation [1] -3.95% | Potency [2] | Potency [3]

COC1[C@@H](O[C@@H]2O[C@H](C)[C@@H](O[C@H]3C[C@@](C)(O)[C@H](OC(=O)CC(C)C)[C@H](C)O3)[C@H](N(C)C)[C@H]2O)[C@@H](CC=O)C[C@@H](C)[C@@H](O)/C=C/C=C/C[C@@H](C)OC(=O)C[C@H]1OC(C)=O (some centres undefined)
inactive: max activation [1] -1.32% | Potency [2] | Potency [3]

CC1CCCCN1CCCOC(=O)c1ccccc1 (centres undefined)
inactive: max activation [1] -7.12% | Potency [2] | Potency [3]

O=C(O)c1ccc(NC2OC[C@@H](O)[C@H](O)[C@H]2O)cc1 (some centres undefined)
inactive: max activation [1] 10.7% | Potency [2] | Potency [3]

O=C(O)COc1ccccc1/C=N/NC(=O)c1ccncc1
inactive: max activation [1] -3.2% | Potency [2] | Potency [3]

OCCCNc1ccccc1
inactive: max activation [1] -0.22% | Potency [2] | Potency [3]

Cc1cccc(C)c1NC(=O)C1CCCCN1C (centres undefined)
inactive: max activation [1] -1.93% | Potency [2] | Potency [3]

C[C@H](O)CN(C)C
inactive: max activation [1] -2.23% | Potency [2] | Potency [3]

C=C(Nc1ccc(OCC)cc1)Nc1ccc(OCC)cc1
inactive: max activation [1] -1.1% and 0.608% | Potency [2] | Potency [3]

CC[C@@H](C)CCCCC(=O)N[C@@H](CCNCS(=O)(=O)O)C(=O)N[C@H](C(=O)N[C@@H](CCNCS(=O)(=O)O)C(=O)N[C@H]1CCNC(=O)[C@H]([C@@H](C)O)NC(=O)[C@H](CCNCS(=O)(=O)O)NC(=O)[C@H](CCNCS(=O)(=O)O)NC(=O)[C@H](CC(C)C)NC(=O)[C@@H](CC(C)C)NC(=O)[C@H](CCNCS(=O)(=O)O)NC1=O)[C@@H](C)O (X3-[Dab(CH2SO3H)]T[Dab(CH2SO3H)][Dab][Dab(CH2SO3H)][dL]L[Dab(CH2SO3H)][Dab(CH2SO3H)]T; lactam 4-C)
inactive: max activation [1] -6.38% | Potency [2] | Potency [3]

NS(=O)(=O)c1cc(Cl)c(Cl)c(S(N)(=O)=O)c1
inactive: max activation [1] -2.98% | Potency [2] | Potency [3]

NCC1CCC(C(=O)O)CC1 (centres undefined)
inactive: max activation [1] -1.27% | Potency [2] | Potency [3]

CN1C(=O)C[C@@H](C(=O)N[C@@H](Cc2cnc[nH]2)C(=O)N2CCC[C@H]2C(N)=O)NC1=O
inactive: max activation [1] -0.675% | Potency [2] | Potency [3]

CC(C)C[C@H](NC(=O)[C@@H](COC(C)(C)C)NC(=O)[C@H](Cc1ccc(O)cc1)NC(=O)[C@H](CO)NC(=O)[C@H](Cc1c[nH]c2ccccc12)NC(=O)[C@H](Cc1cnc[nH]1)NC(=O)[C@@H]1CCC(=O)N1)C(=O)N[C@@H](CCCN=C(N)N)C(=O)N1CCC[C@H]1C(=O)NNC(N)=O
inactive: max activation [1] -1.54% | Potency [2] | Potency [3]

CC/C=C\C/C=C\C/C=C\C/C=C\C/C=C\C/C=C\CCC(=O)O
inactive: max activation [1] -7.03% | Potency [2] | Potency [3]

COc1ccc(/C=N/NC(=O)c2ccncc2)c(C(=O)O)c1OC
inactive: max activation [1] -2.1% | Potency [2] | Potency [3]

CC12CCC(C1)C(C)(C)C2=O (centres undefined)
inactive: max activation [1] -2.76% | Potency [2] | Potency [3]

O=C1C2CC3CC1CC(O)(C3)C2
inactive: max activation [1] -3.68% | Potency [2] | Potency [3]

O=P(O)(O)C(O)(Cn1ccnc1)P(=O)(O)O
inactive: max activation [1] -1.82% | Potency [2] | Potency [3]

NCC(O)CC(=O)O (centres undefined)
inactive: max activation [1] -2.62% | Potency [2] | Potency [3]

COc1ccc(/C=C/C(=O)O)cc1
inactive: max activation [1] 1.47% | Potency [2] | Potency [3]

O=C1[O][Bi][O]c2ccccc21
inactive: max activation [1] -4.48% | Potency [2] | Potency [3]

CC1(C)S[C@@H]2[C@H](N3C(=O)C(c4ccccc4)NC3(C)C)C(=O)N2[C@H]1C(=O)O (some centres undefined)
inactive: max activation [1] -2.27% | Potency [2] | Potency [3]
